Assay outcomes: PubChem, several laboratories
ADAM10 inh: inhibitors of human ADAM10; O14672; recombinant ADAM10, EDANS/DABCYL FRET peptide cleavage, 3 h; inhibition, % at 7 µM; hit rate 0.62% among 370,000;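 active means inhibition above a per-campaign cutoff equal to the mean of compounds falling between control-based bounds plus 3 SD, cut at about 20% in these data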
A3A deaminase: blocks human APOBEC3A ssDNA deamination | P31941 | recombinant A3A, FAM/TAMRA ssDNA deamination fluorescence | inhibition, % at 20 µM | hit rate 0.41% among 330,000;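 active means at least 40% inhibition at 20 µM here, with at most 30% in a related deaminase screen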
CendR NRP1 mod: NRP-1/CendR interaction modulation; O14786; FAM-RPARPAR peptide binding to NRP-1, fluorescence polarization; inhibition, % at 25 µM; hit rate 0.85% among 360,000;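 active means inhibition or corrected inhibition above about 18%, plus a signal ratio from 0.5 to 1.5, limit read from the data, passing the limit was not always enough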
ADAM17 inh: inhibitors of human ADAM17; recombinant ADAM17, EDANS/DABCYL FRET peptide cleavage; inhibition, % at 6.95 µM; hit rate 0.83% among 370,000;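 active means inhibition above the mean of compounds lying between control limits plus 3 SD, set per campaign, cut at about 8.5% in these data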
Target sequence (P78536 215-824 limits assumed): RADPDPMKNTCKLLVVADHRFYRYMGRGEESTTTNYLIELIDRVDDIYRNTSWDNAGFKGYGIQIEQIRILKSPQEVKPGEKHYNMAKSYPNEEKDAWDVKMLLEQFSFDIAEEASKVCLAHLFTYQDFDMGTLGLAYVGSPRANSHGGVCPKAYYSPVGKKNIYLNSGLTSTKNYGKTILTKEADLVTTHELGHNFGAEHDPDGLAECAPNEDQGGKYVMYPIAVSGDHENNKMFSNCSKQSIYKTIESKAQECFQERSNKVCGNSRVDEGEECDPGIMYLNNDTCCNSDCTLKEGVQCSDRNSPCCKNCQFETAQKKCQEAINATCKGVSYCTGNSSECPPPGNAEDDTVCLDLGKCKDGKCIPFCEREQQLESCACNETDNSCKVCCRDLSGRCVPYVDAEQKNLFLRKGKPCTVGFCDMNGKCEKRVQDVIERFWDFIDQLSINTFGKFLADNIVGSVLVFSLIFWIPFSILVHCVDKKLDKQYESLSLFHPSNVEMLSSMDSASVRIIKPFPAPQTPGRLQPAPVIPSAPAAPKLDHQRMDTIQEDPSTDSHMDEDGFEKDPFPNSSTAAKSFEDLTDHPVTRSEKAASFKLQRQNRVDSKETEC
A3G deaminase: blocks human APOBEC3G single-stranded DNA deamination; recombinant A3G, ssDNA deamination FAM/TAMRA fluorescence; inhibition, % at 20 µM; hit rate 0.28% among 330,000; AID 493012;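 active means inhibition of at least 40% at 20 µM, with no more than 30% in the related APOBEC3A deaminase screen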
Numbers stand for hits. Hits are enriched below; roughly 2.4% of the tested compounds scored in any of these assays.

How did CC(C)n1c(NCCO)nc2ccccc21 do in these assays?
ADAM10 inh: inactive; A3A deaminase: inactive; CendR NRP1 mod: 26; ADAM17 inh: inactive; A3G deaminase: inactive

What do the screens show for `Cc1ccc(C(=O)Nc2cccnc2Cl)cc1Cl`?
ADAM10 inh: inactive; A3A deaminase: inactive; CendR NRP1 mod: inactive; ADAM17 inh: inactive; A3G deaminase: inactive

What do the screens show for `Cc1cc2c(c(=O)o1)[C@@]1(C(=O)N(C)c3cccc(Br)c31)C1=C(CCCC1=O)O2`?
ADAM10 inh: inactive; ADAM17 inh: inactive

How did O=C(Nc1ccc(Cl)cc1)c1cccs1 do in these assays?
ADAM10 inh: inactive; A3A deaminase: inactive; CendR NRP1 mod: inactive; ADAM17 inh: inactive; A3G deaminase: inactive

Results for COC(=O)[C@]12C[C@H](CC(=O)NCCC(C)C)C(=O)N(Cc3cccc4ccccc34)C1=C[C@H](C1CCCC1)O[C@@H]2C ?
ADAM10 inh: inactive; ADAM17 inh: inactive

How did CN(c1ccccc1)c1ccc(/C=C(\CCC(=O)O)c2nc3ccccc3s2)cc1[N+](=O)[O-] do in these assays?
ADAM10 inh: inactive; A3A deaminase: inactive; CendR NRP1 mod: inactive; ADAM17 inh: 9.8; A3G deaminase: inactive

How did Cc1ccc(C(=O)CNc2ccc(C)c(Cl)c2)cc1 do in these assays?
ADAM10 inh: inactive; A3A deaminase: inactive; CendR NRP1 mod: 30; ADAM17 inh: inactive; A3G deaminase: inactive

Results for O=C1CCN(Cc2ccccc2)S(=O)(=O)c2ccccc21 ?
ADAM10 inh: inactive; A3A deaminase: inactive; CendR NRP1 mod: 23.5; ADAM17 inh: inactive; A3G deaminase: inactive

How did O=C(COC(=O)c1ccccc1C(=O)c1ccccc1)Nc1ccc(SC(F)F)cc1 do in these assays?
ADAM10 inh: inactive; A3A deaminase: inactive; CendR NRP1 mod: inactive; ADAM17 inh: 9.0; A3G deaminase: inactive

Results for Cc1cccc(CSc2nnc(-c3cnccn3)n2C)c1 ?
ADAM10 inh: inactive; A3A deaminase: inactive; CendR NRP1 mod: 37.8; ADAM17 inh: inactive; A3G deaminase: inactive

Results for CC/C=C/C(=O)N1CC2(CC(c3cccc(NC(=O)c4ccccc4)c3)=NO2)C[C@@H]1C(N)=O (stereo not given in full) ?
ADAM10 inh: inactive; A3A deaminase: inactive; CendR NRP1 mod: 23; ADAM17 inh: inactive; A3G deaminase: inactive

How did COc1cccc(-c2ccc(CC[C@H]3O[C@H]4CC[C@H](CO)O[C@H]4C[C@H]3NS(C)(=O)=O)cc2)c1 do in these assays?
ADAM10 inh: inactive; ADAM17 inh: inactive

What do the screens show for `CC1Cc2ccccc2N1C(=O)CSc1nnc2c(n1)[nH]c1ccc(F)cc12` (stereo not given)?
ADAM10 inh: inactive; A3A deaminase: inactive; CendR NRP1 mod: 22; ADAM17 inh: inactive; A3G deaminase: inactive

What do the screens show for `Cc1cc(C)nc(NS(=O)(=O)c2ccc(NC(=O)c3ccccc3[N+](=O)[O-])cc2)n1`?
ADAM10 inh: inactive; A3A deaminase: inactive; CendR NRP1 mod: inactive; ADAM17 inh: inactive; A3G deaminase: inactive

What do the screens show for `C#CCN1C(=O)[C@]2(NCCc3c2[nH]c2ccc(OC)cc32)c2ccccc21`?
ADAM10 inh: inactive; ADAM17 inh: inactive

What do the screens show for `Cc1ccc(-n2[nH]c(C)c(C=Nc3ccc4[nH]c(=O)[nH]c4c3)c2=O)cc1C`?
ADAM10 inh: inactive; A3A deaminase: inactive; CendR NRP1 mod: inactive; ADAM17 inh: inactive; A3G deaminase: inactive

How did COc1c(C=O)cc2c3c1CCCN3CCC2 do in these assays?
ADAM10 inh: inactive; A3A deaminase: inactive; CendR NRP1 mod: inactive; ADAM17 inh: inactive; A3G deaminase: inactive

Results for Oc1cc(CNCc2ccccc2)c(O)cc1CNCc1ccccc1 ?
ADAM10 inh: inactive; CendR NRP1 mod: 28; ADAM17 inh: inactive

What do the screens show for `CC(C)=CC(=O)Nc1ccc(S(=O)(=O)Nc2onc(C)c2C)cc1`?
ADAM10 inh: inactive; A3A deaminase: inactive; CendR NRP1 mod: inactive; ADAM17 inh: inactive; A3G deaminase: inactive

How did Cc1ccc2c(c1)[C@H]1[C@H](CO2)[C@H](c2ccccc2)[C@]2(C)C(=O)Nc3ccc(Cl)cc3C(=O)N12 do in these assays?
ADAM10 inh: 29; A3A deaminase: inactive; CendR NRP1 mod: inactive; ADAM17 inh: 11; A3G deaminase: inactive

Results for CC(CCN1CCC(C(O)(c2ccccc2)c2ccccc2)CC1)Oc1cccc(Br)c1 (stereo not given) ?
ADAM10 inh: inactive; ADAM17 inh: inactive

Results for CC1=C/C(=C(/c2cc(C)c(O)c(Br)c2)c2ccccc2S(=O)(=O)O)C=C(Br)C1=O ?
ADAM10 inh: inactive; A3A deaminase: inactive; CendR NRP1 mod: 39.8; ADAM17 inh: inactive; A3G deaminase: inactive

Results for COc1ccc(S[C@]2(C(=O)N(C)C)CC(=O)N(c3ccc(C#N)cc3)[C@@H]2c2ccc(OC)cc2)cc1 ?
ADAM10 inh: inactive; ADAM17 inh: inactive

What do the screens show for `COc1ccc(O)cc1CN1CCN(c2ncc(Cc3ccccc3)cn2)CC1`?
ADAM10 inh: inactive; CendR NRP1 mod: inactive; ADAM17 inh: inactive

Results for COc1cc(C2CC(=O)Oc3c(C(CCN4CCCC(C)C4)c4ccc(N(C)C)cc4)c(OC)cc(OC)c32)cc(OC)c1OC (stereo not given) ?
ADAM10 inh: inactive; A3A deaminase: inactive; CendR NRP1 mod: 25; ADAM17 inh: inactive; A3G deaminase: inactive

How did O=C(Nc1ccc2nc(-c3ccco3)c(-c3ccco3)nc2c1)N1CCN(c2ccccn2)CC1 do in these assays?
ADAM10 inh: inactive; A3A deaminase: 43; CendR NRP1 mod: inactive; ADAM17 inh: inactive; A3G deaminase: inactive

Results for Oc1ccc(N2CCN(C(c3cccs3)c3nnnn3CCc3ccccc3)CC2)cc1 (stereo not given) ?
ADAM10 inh: 21; A3A deaminase: inactive; CendR NRP1 mod: inactive; ADAM17 inh: inactive; A3G deaminase: inactive

Results for COc1ccc(N2CS(=O)CC2=O)cc1 (stereo not given) ?
ADAM10 inh: inactive; A3A deaminase: inactive; CendR NRP1 mod: 26.6; ADAM17 inh: inactive; A3G deaminase: inactive

Results for CCC(=O)Nc1ccc(S(=O)(=O)NCCc2ccccc2)cc1 ?
ADAM10 inh: inactive; A3A deaminase: inactive; CendR NRP1 mod: inactive; ADAM17 inh: inactive; A3G deaminase: inactive

Results for Cc1ccc(C(=O)COC(=O)CN2C(=O)C3C4CCC(C4)C3C2=O)cc1C (stereo not given) ?
ADAM10 inh: inactive; A3A deaminase: inactive; CendR NRP1 mod: 24; ADAM17 inh: inactive; A3G deaminase: inactive

How did COc1ccc(C(=O)C2CCCN(C(=O)c3cccc(N(C)C)c3)C2)cc1OC (stereo not given) do in these assays?
ADAM10 inh: inactive; A3A deaminase: inactive; CendR NRP1 mod: 24.7; ADAM17 inh: inactive; A3G deaminase: inactive

What do the screens show for `C=CCn1c(SCc2ccc(Cl)cc2)nc2c1c(=O)[nH]c(=O)n2C`?
ADAM10 inh: inactive; A3A deaminase: inactive; CendR NRP1 mod: 26; ADAM17 inh: inactive; A3G deaminase: inactive
